{"source": "PubChem BioAssay", "key": {"[1]": {"test_system": "PRMT1 (protein arginine N-methyltransferase 1)", "experiment": "small molecules binding arginine methyltransferase PRMT1 – biochemical, small-molecule microarray, 635 nm fluorescence, primary screen (AID 1088)", "conditions": "higher = more signal"}, "[2]": {"experiment": "growth effects on S. cerevisiae YJM789 – YJM789 clinical isolate, OD600, 24 h, basal, primary screen (AID 1089);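 also: growth of clinical yeast isolate S. cerevisiae YJM 789 seeded 1000 cells per well; test concentration not given here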", "conditions": "higher = more signal, called active from +8 up or from −8 down"}, "[3]": {"experiment": "S. pombe growth modifiers, basal conditions – strain 972, OD600, 24 h, no modulator, primary screen (AID 1090);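 also: basal condition with compound alone and no growth modifier present; test concentration not given here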", "conditions": "S. pombe 972 growth, higher = more signal, called active from +8 up or from −8 down"}, "[4]": {"experiment": "budding yeast growth modifiers under rapamycin – strain BY4716, OD600, 96 h, primary screen (AID 1091); also: test concentration not given here", "conditions": "S. cerevisiae BY4716 + rapamycin, higher = more signal, called active from +8 up or from −8 down"}, "[5]": {"target": "Torsin-1A-interacting protein 2 (Homo sapiens) (UniProt Q8NFQ8)", "sequence (Q8NFQ8 whole entry, looked up)": "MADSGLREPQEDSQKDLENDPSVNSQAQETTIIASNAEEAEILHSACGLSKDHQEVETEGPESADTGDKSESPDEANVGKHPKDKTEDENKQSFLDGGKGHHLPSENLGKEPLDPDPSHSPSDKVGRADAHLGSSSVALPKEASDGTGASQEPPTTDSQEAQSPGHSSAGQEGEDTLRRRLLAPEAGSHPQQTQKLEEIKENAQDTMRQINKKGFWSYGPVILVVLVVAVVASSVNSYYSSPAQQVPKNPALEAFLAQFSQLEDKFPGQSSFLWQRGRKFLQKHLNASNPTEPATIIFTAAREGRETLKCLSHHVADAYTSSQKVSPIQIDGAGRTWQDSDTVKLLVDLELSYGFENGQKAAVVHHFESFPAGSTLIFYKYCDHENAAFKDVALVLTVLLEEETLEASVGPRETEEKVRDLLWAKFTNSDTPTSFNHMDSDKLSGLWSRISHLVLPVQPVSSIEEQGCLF", "experiment": "small molecules binding lysate-expressed LULL1 – cell lysate, human LULL1 lysate, 635/667 nm fluorescence, primary screen (AID 1092);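 also: probe is lysate of COS7 cells overexpressing human LULL1; score merges per-feature 667 nm fluorescence with signal-to-noise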", "conditions": "small-molecule microarray, hLULL1 lysate binding, 635 nm fluorescence; higher = more signal"}, "[6]": {"experiment": "optical density change of DRC41 E. coli – strain DRC41, OD650, 24 h, E. coli filamentation project, primary screen (AID 1093);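 also: MC1000 strain lacking acrAB efflux and sulA so SOS filamentation is blocked; test concentration not given here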", "conditions": "E. coli DRC41 growth, higher = more signal, called active from +8 up or from −8 down"}, "[7]": {"experiment": "probe aLefty2 binding to arrayed compounds – biochemical, biotinylated probe, 635/667 nm fluorescence, primary screen (AID 1094);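 also: score merges spot fluorescence near 667 nm with spot signal-to-noise ratio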", "conditions": "small-molecule microarray, higher = more signal"}, "[8]": {"test_system": "Noggin (protein binding on small-molecule microarray)", "experiment": "small molecules binding Noggin protein – biochemical, 635/667 nm fluorescence, primary screen (AID 1095);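 also: score merges 667 nm feature fluorescence with signal to noise over triplicate slides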", "conditions": "635 nm fluorescence, higher = more signal"}, "[9]": {"target": "Neurogenic locus notch homolog protein 3 (Homo sapiens) (UniProt Q9UM47)", "sequence (Q9UM47 whole entry, looked up)": "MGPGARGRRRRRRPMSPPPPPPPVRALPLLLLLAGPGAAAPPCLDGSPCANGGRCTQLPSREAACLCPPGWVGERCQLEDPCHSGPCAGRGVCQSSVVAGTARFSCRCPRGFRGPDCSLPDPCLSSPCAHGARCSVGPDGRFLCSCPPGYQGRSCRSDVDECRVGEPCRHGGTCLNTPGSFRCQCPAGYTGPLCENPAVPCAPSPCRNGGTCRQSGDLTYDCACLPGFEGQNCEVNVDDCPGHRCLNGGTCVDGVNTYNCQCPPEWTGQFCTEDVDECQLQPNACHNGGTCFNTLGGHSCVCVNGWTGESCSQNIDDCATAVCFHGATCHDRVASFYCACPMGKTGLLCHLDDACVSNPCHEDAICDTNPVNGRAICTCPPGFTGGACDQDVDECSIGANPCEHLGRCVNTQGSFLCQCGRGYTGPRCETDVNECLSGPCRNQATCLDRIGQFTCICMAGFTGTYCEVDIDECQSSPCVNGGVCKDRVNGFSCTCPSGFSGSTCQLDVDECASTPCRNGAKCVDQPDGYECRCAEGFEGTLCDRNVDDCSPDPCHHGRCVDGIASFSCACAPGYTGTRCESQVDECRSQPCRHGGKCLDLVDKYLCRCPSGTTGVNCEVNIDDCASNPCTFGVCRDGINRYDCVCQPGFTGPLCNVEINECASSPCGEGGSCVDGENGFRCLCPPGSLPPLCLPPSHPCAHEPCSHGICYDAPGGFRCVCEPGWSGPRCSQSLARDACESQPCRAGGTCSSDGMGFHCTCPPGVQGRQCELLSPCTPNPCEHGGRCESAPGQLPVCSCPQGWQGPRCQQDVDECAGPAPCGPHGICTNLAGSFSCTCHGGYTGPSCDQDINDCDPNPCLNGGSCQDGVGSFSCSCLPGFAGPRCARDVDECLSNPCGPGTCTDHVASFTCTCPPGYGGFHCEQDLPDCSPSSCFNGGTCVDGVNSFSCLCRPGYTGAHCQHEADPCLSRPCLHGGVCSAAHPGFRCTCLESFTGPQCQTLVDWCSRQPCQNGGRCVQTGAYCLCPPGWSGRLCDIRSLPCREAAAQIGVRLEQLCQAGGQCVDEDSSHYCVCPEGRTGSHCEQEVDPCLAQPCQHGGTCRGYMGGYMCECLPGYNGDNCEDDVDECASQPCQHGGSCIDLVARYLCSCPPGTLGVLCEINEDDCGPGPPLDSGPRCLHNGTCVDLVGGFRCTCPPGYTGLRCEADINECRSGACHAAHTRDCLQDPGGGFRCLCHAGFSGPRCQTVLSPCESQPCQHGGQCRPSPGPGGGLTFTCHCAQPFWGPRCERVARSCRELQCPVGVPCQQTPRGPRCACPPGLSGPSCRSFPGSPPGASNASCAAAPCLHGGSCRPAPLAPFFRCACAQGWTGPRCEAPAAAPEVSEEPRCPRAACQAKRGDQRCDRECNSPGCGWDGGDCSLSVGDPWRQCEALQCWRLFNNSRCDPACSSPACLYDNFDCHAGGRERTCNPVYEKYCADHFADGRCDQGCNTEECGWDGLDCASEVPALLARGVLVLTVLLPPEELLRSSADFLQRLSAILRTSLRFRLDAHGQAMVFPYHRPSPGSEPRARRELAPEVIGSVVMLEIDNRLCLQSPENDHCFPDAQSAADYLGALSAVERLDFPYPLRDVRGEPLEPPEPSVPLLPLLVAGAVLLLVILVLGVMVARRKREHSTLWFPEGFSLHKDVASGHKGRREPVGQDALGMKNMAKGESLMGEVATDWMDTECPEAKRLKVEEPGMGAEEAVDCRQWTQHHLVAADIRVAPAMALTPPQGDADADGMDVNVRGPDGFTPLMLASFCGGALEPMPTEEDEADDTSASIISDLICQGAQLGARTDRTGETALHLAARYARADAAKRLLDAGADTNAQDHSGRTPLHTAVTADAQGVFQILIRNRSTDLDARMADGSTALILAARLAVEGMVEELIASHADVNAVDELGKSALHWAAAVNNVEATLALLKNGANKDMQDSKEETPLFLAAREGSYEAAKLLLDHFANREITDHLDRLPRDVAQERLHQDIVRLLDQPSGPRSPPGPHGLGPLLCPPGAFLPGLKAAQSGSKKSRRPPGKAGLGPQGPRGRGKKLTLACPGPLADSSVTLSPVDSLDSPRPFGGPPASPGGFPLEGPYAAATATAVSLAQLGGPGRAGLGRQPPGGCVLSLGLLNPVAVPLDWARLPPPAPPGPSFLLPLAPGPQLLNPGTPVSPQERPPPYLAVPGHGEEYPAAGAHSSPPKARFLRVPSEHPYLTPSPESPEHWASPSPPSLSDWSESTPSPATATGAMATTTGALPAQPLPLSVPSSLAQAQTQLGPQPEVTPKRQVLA", "experiment": "small molecules binding NOTCH3 protein – biochemical, 635/667 nm fluorescence, primary screen (AID 1096)", "conditions": "small-molecule microarray, 635 nm fluorescence, higher = more signal"}, "[10]": {"experiment": "probe aEGFR binding to arrayed compounds – biochemical, biotinylated probe, 635/667 nm fluorescence, primary screen (AID 1097);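 also: probe is a biotinylated anti-EGFR antibody binding compounds printed on slides; score combines fluorescence near 667 nm and signal to noise of each spot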", "conditions": "small-molecule microarray, higher = more signal"}, "[11]": {"test_system": "Plasmodium falciparum Sir2 (PF13_0152, Sir2A)", "experiment": "Plasmodium falciparum Sir2A binding compounds – biochemical, small-molecule microarray, 635 nm fluorescence, primary screen (AID 1098);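 also: score merges spot fluorescence intensity with its signal-to-noise ratio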", "conditions": "fluorescence 635 nm, higher = more signal"}, "[12]": {"experiment": "probe aDKK1 binding to arrayed compounds – biochemical, biotinylated probe, 635/667 nm fluorescence, primary screen (AID 1099);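 also: score merges 667nm spot fluorescence with signal to noise across triplicate slides; reference of the scale not given here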", "conditions": "small-molecule microarray, higher = more signal"}, "[13]": {"experiment": "probe aCHRDL2 binding to arrayed compounds – biochemical, biotinylated probe, 635/667 nm fluorescence, primary screen (AID 1100)", "conditions": "small-molecule microarray, higher = more signal"}, "[14]": {"experiment": "change in splice reporter luminescence, either direction, cell-based, HEK293, spliceosome inhibition project, primary screen (AID 1101);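 also: HEK293 cells carrying a splicing-competent luciferase reporter gene; test concentration not given here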", "conditions": "HEK293 splicing luciferase reporter, 24 h, higher = more signal, called active from +8 up or from −8 down"}, "[15]": {"target": "Fibroblast growth factor 10 (Homo sapiens) (UniProt O15520)", "sequence (O15520 whole entry, looked up)": "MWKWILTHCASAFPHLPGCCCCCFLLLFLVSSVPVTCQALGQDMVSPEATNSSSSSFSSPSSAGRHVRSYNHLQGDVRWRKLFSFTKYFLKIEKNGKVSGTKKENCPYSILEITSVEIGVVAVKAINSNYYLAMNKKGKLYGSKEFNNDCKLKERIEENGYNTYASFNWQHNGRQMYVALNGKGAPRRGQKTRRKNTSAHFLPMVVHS", "experiment": "compounds binding fibroblast growth factor 10 – biochemical, small-molecule microarray, 635 nm fluorescence, primary screen (AID 1102)", "conditions": "FGF10 binding, fluorescence 635 nm, higher = more signal"}, "[16]": {"test_system": "glycogen synthase kinase-3 (GSK3A per assay name; protocol says GSK3B)", "experiment": "compounds binding glycogen synthase kinase-3 – biochemical, small-molecule microarray, 635 nm fluorescence, GSK3A, primary screen (AID 1103); also: the record names both GSK3A and GSK3B", "conditions": "fluorescence 635 nm, higher = more signal"}, "[17]": {"target": "Epidermal growth factor receptor (Homo sapiens) (UniProt P00533)", "sequence (P00533 whole entry, looked up)": "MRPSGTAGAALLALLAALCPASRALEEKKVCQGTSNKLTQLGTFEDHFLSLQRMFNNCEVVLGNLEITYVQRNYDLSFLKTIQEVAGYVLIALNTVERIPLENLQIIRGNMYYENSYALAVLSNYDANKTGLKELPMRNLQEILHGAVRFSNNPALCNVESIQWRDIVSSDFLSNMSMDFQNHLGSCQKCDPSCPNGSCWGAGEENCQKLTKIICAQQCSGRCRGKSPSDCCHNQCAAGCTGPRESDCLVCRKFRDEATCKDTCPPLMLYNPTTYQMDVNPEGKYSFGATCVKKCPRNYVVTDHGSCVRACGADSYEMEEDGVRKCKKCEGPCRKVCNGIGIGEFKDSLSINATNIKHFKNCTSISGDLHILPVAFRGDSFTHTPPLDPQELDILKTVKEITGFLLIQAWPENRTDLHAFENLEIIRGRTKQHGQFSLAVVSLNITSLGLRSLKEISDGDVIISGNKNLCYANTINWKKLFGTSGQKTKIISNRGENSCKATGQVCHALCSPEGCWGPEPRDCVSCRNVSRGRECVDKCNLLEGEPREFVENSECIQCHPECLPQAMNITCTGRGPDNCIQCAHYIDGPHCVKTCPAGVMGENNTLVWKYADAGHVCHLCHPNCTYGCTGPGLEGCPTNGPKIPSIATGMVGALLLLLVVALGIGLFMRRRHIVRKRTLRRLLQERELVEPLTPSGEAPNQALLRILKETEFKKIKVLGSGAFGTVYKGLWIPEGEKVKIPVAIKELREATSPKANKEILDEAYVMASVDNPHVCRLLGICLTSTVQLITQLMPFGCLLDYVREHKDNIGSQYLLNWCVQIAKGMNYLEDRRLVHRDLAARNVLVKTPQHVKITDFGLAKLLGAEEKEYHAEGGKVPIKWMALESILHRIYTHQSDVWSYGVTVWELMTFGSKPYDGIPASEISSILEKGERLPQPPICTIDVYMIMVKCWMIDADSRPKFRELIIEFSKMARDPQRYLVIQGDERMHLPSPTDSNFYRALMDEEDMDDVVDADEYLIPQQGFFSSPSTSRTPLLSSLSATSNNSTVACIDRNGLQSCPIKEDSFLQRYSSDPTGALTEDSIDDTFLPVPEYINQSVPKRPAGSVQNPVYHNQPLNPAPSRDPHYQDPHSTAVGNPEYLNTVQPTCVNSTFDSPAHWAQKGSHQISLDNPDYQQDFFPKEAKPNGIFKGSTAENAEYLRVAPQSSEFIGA", "experiment": "compounds binding epidermal growth factor receptor – biochemical, small-molecule microarray, 635 nm fluorescence, primary screen (AID 1104);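 also: score merges 667 nm emission intensity with spot signal to noise over triplicate slides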", "conditions": "EGFR binding, higher = more signal"}, "[18]": {"target": "Follistatin-related protein 3 (Homo sapiens) (UniProt O95633)", "sequence (O95633 whole entry, looked up)": "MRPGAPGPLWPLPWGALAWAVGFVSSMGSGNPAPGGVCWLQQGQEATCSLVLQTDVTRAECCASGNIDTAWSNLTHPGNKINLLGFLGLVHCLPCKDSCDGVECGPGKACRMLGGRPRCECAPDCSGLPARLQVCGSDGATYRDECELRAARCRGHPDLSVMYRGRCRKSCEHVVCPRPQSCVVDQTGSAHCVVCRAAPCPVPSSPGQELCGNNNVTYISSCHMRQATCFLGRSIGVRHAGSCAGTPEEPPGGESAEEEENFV", "experiment": "compounds binding follistatin-related protein 3 – biochemical, small-molecule microarray, 635 nm fluorescence, primary screen (AID 1105);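 also: score merges emission near 667 nm and signal to noise per printed spot across three slides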", "conditions": "FSTL3 binding, higher = more signal"}, "[19]": {"target": "Dickkopf-related protein 1 (Homo sapiens) (UniProt O94907)", "sequence (O94907 whole entry, looked up)": "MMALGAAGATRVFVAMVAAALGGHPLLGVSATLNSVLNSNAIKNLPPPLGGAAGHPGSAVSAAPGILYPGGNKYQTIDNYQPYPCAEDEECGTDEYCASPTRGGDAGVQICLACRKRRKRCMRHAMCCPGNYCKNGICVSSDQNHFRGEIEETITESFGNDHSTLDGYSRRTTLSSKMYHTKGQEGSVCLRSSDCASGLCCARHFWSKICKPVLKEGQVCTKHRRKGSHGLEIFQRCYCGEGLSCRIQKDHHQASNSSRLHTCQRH", "experiment": "small molecules binding DKK1 protein – biochemical, small-molecule microarray, 635 nm fluorescence scan, primary screen (AID 1106);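 also: score merges emission near 667 nm with signal to noise over three replicate slides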", "conditions": "higher = more signal"}, "[20]": {"test_system": "Inhibin beta A chain (activin A)", "experiment": "small molecules binding activin A – biochemical, small-molecule microarray, 635 nm fluorescence scan, primary screen (AID 1107);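 also: mouse activin A protein probed at 4.33 µg/mL on printed slides; score merges bound-protein fluorescence near 667 nm with spot signal-to-noise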", "conditions": "INHBA, higher = more signal"}}, "note": "Active and inactive are the calls of the source."}
{"compound": "Cc1ccc(S[C@]2(C(=O)NCc3ccccc3)CC(=O)N(Cc3ccccc3C(F)(F)F)[C@@H]2c2ccc(CO)cc2)cc1", "values": [{"measurement": "composite z-score", "setting": "[1]", "value": 0.884}, {"measurement": "z-score", "setting": "[2]", "value": "-1.61 (inactive)"}, {"measurement": "z-score", "setting": "[3]", "value": "0.447 (inactive)"}, {"measurement": "z-score", "setting": "[4]", "value": "-0.417 (inactive)"}, {"measurement": "composite z-score", "setting": "[5]", "value": 1.05}, {"measurement": "z-score", "setting": "[6]", "value": "0.837 (inactive)"}, {"measurement": "composite z-score", "setting": "[7]", "value": -0.154}, {"measurement": "composite z-score", "setting": "[8]", "value": -1.16}, {"measurement": "composite z-score", "setting": "[9]", "value": -0.64}, {"measurement": "composite z-score", "setting": "[10]", "value": -0.272}, {"measurement": "composite z-score", "setting": "[11]", "value": 0.537}, {"measurement": "composite z-score", "setting": "[12]", "value": 0.0191}, {"measurement": "composite z-score", "setting": "[13]", "value": 0.984}, {"measurement": "z-score", "setting": "[14]", "value": "-0.284 (inactive)"}, {"measurement": "composite z-score", "setting": "[15]", "value": -0.915}, {"measurement": "composite z-score", "setting": "[16]", "value": -1.13}, {"measurement": "composite z-score", "setting": "[17]", "value": -1.22}, {"measurement": "composite z-score", "setting": "[18]", "value": -1.28}, {"measurement": "composite z-score", "setting": "[19]", "value": -1.72}, {"measurement": "composite z-score", "setting": "[20]", "value": 0.242}]}
{"compound": "COc1ccc(C(O)C2C=CC3C(=O)N(C)C(=O)C3N2N(c2ccccc2)c2ccccc2)cc1", "note": "(stereo not given)", "values": [{"measurement": "composite z-score", "setting": "[1]", "value": 0.923}, {"measurement": "z-score", "setting": "[2]", "value": "-0.054 (inactive)"}, {"measurement": "z-score", "setting": "[3]", "value": "0.733 (inactive)"}, {"measurement": "z-score", "setting": "[4]", "value": "1.08 (inactive)"}, {"measurement": "composite z-score", "setting": "[5]", "value": 2.18}, {"measurement": "z-score", "setting": "[6]", "value": "-0.994 (inactive)"}, {"measurement": "composite z-score", "setting": "[7]", "value": 0.276}, {"measurement": "composite z-score", "setting": "[8]", "value": 0.269}, {"measurement": "composite z-score", "setting": "[9]", "value": 0.791}, {"measurement": "composite z-score", "setting": "[10]", "value": -0.111}, {"measurement": "composite z-score", "setting": "[11]", "value": 1.59}, {"measurement": "composite z-score", "setting": "[12]", "value": 0.996}, {"measurement": "composite z-score", "setting": "[13]", "value": 0.93}, {"measurement": "z-score", "setting": "[14]", "value": "1.09 (inactive)"}, {"measurement": "composite z-score", "setting": "[15]", "value": 0.434}, {"measurement": "composite z-score", "setting": "[16]", "value": 0.243}, {"measurement": "composite z-score", "setting": "[17]", "value": -0.0923}, {"measurement": "composite z-score", "setting": "[18]", "value": 0.585}, {"measurement": "composite z-score", "setting": "[19]", "value": -0.128}, {"measurement": "composite z-score", "setting": "[20]", "value": 1.32}]}
{"compound": "COCCCN1C(=O)[C@@]2(c3ccc([N+](=O)[O-])cc3)CC(=O)N(CC34CC5CC(CC(C5)C3)C4)[C@@H]2c2ccc(CO)cc21", "values": [{"measurement": "composite z-score", "setting": "[1]", "value": 1.27}, {"measurement": "z-score", "setting": "[2]", "value": "0.222 (inactive)"}, {"measurement": "z-score", "setting": "[3]", "value": "0.432 (inactive)"}, {"measurement": "z-score", "setting": "[4]", "value": "-1.33 (inactive)"}, {"measurement": "composite z-score", "setting": "[5]", "value": 2.07}, {"measurement": "z-score", "setting": "[6]", "value": "-0.0011 (inactive)"}, {"measurement": "composite z-score", "setting": "[7]", "value": -0.159}, {"measurement": "composite z-score", "setting": "[8]", "value": 0.432}, {"measurement": "composite z-score", "setting": "[9]", "value": -0.182}, {"measurement": "composite z-score", "setting": "[10]", "value": -0.115}, {"measurement": "composite z-score", "setting": "[11]", "value": 1.47}, {"measurement": "composite z-score", "setting": "[12]", "value": -0.183}, {"measurement": "composite z-score", "setting": "[13]", "value": -0.0705}, {"measurement": "z-score", "setting": "[14]", "value": "-0.515 (inactive)"}, {"measurement": "composite z-score", "setting": "[15]", "value": 0.329}, {"measurement": "composite z-score", "setting": "[16]", "value": 0.541}, {"measurement": "composite z-score", "setting": "[17]", "value": -0.557}, {"measurement": "composite z-score", "setting": "[18]", "value": 0.458}, {"measurement": "composite z-score", "setting": "[19]", "value": -0.104}, {"measurement": "composite z-score", "setting": "[20]", "value": 0.405}]}
{"compound": "Cc1ccc(N2C(=O)c3ccccc3[C@](C)(C(=O)NCCCN(C)C)[C@@H]2c2ccc(CO)cc2)nc1", "values": [{"measurement": "composite z-score", "setting": "[1]", "value": 0.409}, {"measurement": "z-score", "setting": "[2]", "value": "-0.903 (inactive)"}, {"measurement": "z-score", "setting": "[3]", "value": "-0.808 (inactive)"}, {"measurement": "z-score", "setting": "[4]", "value": "-1.51 (inactive)"}, {"measurement": "composite z-score", "setting": "[5]", "value": 2.93}, {"measurement": "z-score", "setting": "[6]", "value": "-0.677 (inactive)"}, {"measurement": "composite z-score", "setting": "[7]", "value": -0.0405}, {"measurement": "composite z-score", "setting": "[8]", "value": -0.817}, {"measurement": "composite z-score", "setting": "[9]", "value": -0.681}, {"measurement": "composite z-score", "setting": "[10]", "value": -0.209}, {"measurement": "composite z-score", "setting": "[11]", "value": 0.485}, {"measurement": "composite z-score", "setting": "[12]", "value": -0.0971}, {"measurement": "composite z-score", "setting": "[13]", "value": 0.451}, {"measurement": "z-score", "setting": "[14]", "value": "0.055 (inactive)"}, {"measurement": "composite z-score", "setting": "[15]", "value": -0.47}, {"measurement": "composite z-score", "setting": "[16]", "value": -1.21}, {"measurement": "composite z-score", "setting": "[17]", "value": -1.1}, {"measurement": "composite z-score", "setting": "[18]", "value": -0.444}, {"measurement": "composite z-score", "setting": "[19]", "value": -0.599}, {"measurement": "composite z-score", "setting": "[20]", "value": 0.573}]}
